Data published in the supplement of paper PMC7695840.

Tests used:
[1] = test system: Staphylococcus aureus MW2 delta-mecA (mecA-); assay: normalized GFP fluorescence (growth of mecA- strain) (fraction of control range); higher = more growth of mecA- strain; details: compound concentration: 150 uM; cefoxitin: subinhibitory; fluorescent label: GFP
Summary of the method: (§1)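 Fluorescence from DsRed (540/590) and GFP (485/520) was recorded after 20 h of static growth at 37 °C and 90% humidity. The wells held a 1:1 mix of pre-induced S. aureus MW2 cells, gene-bearing with DsRed and gene-deleted with GFP, in LB with a daily-set subinhibitory antibiotic dose, dispensed at 5 µL/well onto 150 μM compound (1.5% DMSO) in 1536-well plates, single replicate. Each channel was scaled per plate between single-strain control medians, excluding plates with high untreated ratios and rows with DsRed/GFP >10.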

[2] = test system: Staphylococcus aureus MW2 (mecA+); assay: normalized DsRed fluorescence (growth of mecA+ strain) (fraction of control range); higher = more growth of mecA+ strain; details: compound concentration: 150 uM; cefoxitin: subinhibitory; fluorescent label: DsRed
Summary of the method: as §1

Row | Structure (SMILES) | normalized GFP fluorescence [1] | normalized DsRed fluorescence [2]
1 | O=C(O)c1cc(-c2ccc(F)cc2F)ccc1O | 0.0802 | 0.298
2 | CCOc1cc(CC(=O)N[C@@H](CC(C)C)c2ccccc2N2CCCCC2)ccc1C(=O)O | -0.00461 | 0.578
3 | Cc1nnc(C(=O)NC(C)(C)c2nc(C(=O)NCc3ccc(F)cc3)c(O)c(=O)n2C)o1 [Raltegravir (MK-0518)] | 0.051 | 0.507
4 | CCCc1nn(C)c2c(=O)[nH]c(-c3cc(S(=O)(=O)N4CCN(C)CC4)ccc3OCC)nc12 | 0.331 | 0.655
5 | Cc1nnc(C(C)C)n1C1C[C@H]2CC[C@@H](C1)N2CC[C@H](NC(=O)C1CCC(F)(F)CC1)c1ccccc1 (stereo in doubt) [Maraviroc] | 0.747 | 0.67
6 | COc1cc2nccc(Oc3ccc(NC(=O)Nc4cc(C)on4)c(Cl)c3)c2cc1OC [Tivozanib (AV-951)] | 0.445 | 1.09
7 | CC(C)c1nc(N(C)S(C)(=O)=O)nc(-c2ccc(F)cc2)c1/C=C/[C@@H](O)C[C@@H](O)CC(=O)O | 0.207 | 0.514
8 | Clc1cccc(Cl)c1NC1=NCCN1 | 0.205 | 0.663
9 | CC(=O)O[C@H]1C[C@@H]2CC[C@@H]3[C@H](CC[C@@]4(C)[C@H]3C[C@H]([N+]3(C)CCCCC3)[C@@H]4OC(C)=O)[C@@]2(C)C[C@@H]1N1CCCCC1 | 0.425 | 0.572
10 | COC(=O)C1=C(C#N)NC(C)=C(C(=O)OC(C)C)C1c1cccc([N+](=O)[O-])c1 (stereo unspecified) [Nilvadipine (ARC029)] | 0.333 | 1.55
11 | N#Cc1ccc2[nH]cc(CCCCN3CCN(c4ccc5oc(C(N)=O)cc5c4)CC3)c2c1 | 0.0415 | 0.987
12 | CCC[C@H](NC(=O)[C@@H]1[C@H]2CCC[C@H]2CN1C(=O)[C@@H](NC(=O)[C@@H](NC(=O)c1cnccn1)C1CCCCC1)C(C)(C)C)C(=O)C(=O)NC1CC1 [Telaprevir (VX-950)] | 0.0337 | 1.39
13 | Cc1ccnc(NS(=O)(=O)c2ccc(N)cc2)n1 | 0.459 | 0.528
14 | CO[C@H]1C(=O)[C@]2(C)[C@@H](OC)C[C@H]3OC[C@@]3(OC(C)=O)[C@H]2[C@H](OC(=O)c2ccccc2)[C@]2(O)C[C@H](OC(=O)[C@H](O)[C@@H](NC(=O)OC(C)(C)C)c3ccccc3)C(C)=C1C2(C)C [Cabazitaxel (Jevtana)] | 0.256 | 1.24
15 | NCCCCCC(=O)O | 0.967 | 0.727
16 | CCC1(c2ccccc2)C(=O)NCNC1=O | 0.33 | 0.811
17 | CC(=O)CC(c1ccc([N+](=O)[O-])cc1)c1c(O)c2ccccc2oc1=O (stereo unspecified) | 0.279 | 0.29
18 | CC(C)(Sc1cc(C(C)(C)C)c(O)c(C(C)(C)C)c1)Sc1cc(C(C)(C)C)c(O)c(C(C)(C)C)c1 | 0.792 | 0.839
19 | Cc1ccccc1OCC(O)CO (stereo unspecified) | 0.392 | 0.853
20 | Nc1nc(N)c2nc(-c3ccccc3)c(N)nc2n1 | 0.0839 | 1.75
21 | CN(C)CCOC(c1ccccc1)c1ccccc1 | 0.272 | 0.789
22 | CC(COc1ccccc1)NC(C)C(O)c1ccc(O)cc1 (stereo unspecified) | 0.474 | 0.631
23 | COc1ccc2[nH]c([S@@+]([O-])Cc3ncc(C)c(OC)c3C)nc2c1 | 0.281 | 1.15
24 | CCS(=O)(=O)N1CC(CC#N)(n2cc(-c3ncnc4[nH]ccc34)cn2)C1 | 0.236 | 1.85
25 | Cc1cn([C@@H]2C[C@@H](O)[C@H](CO)O2)c(=O)[nH]c1=O [Telbivudine (Sebivo, Tyzeka)] | 0.205 | 0.951
26 | CCOC(=O)C1=C[C@@H](OC(CC)CC)[C@H](NC(C)=O)[C@@H](N)C1 | 0.257 | 0.588
27 | CC(C)(C)NCC(O)COc1cccc2c1CCC(=O)N2 (stereo unspecified) | 0.243 | 1.11
28 | CC(=O)[C@H]1CC[C@H]2[C@@H]3C[C@H](C)C4=CC(=O)CC[C@]4(C)[C@H]3[C@@H](O)C[C@]12C | 0.258 | 0.378
